# Reference: the supplement of paper PMC4466140
# Experiments:
# Assay in all cases: SPOT peptide array binding signal intensity (averaged, normalized) (arbitrary units (background-subtracted, floor 0; scale differs between SH3 domains)); higher = stronger binding of the SH3 domain to the peptide
# CaNbp2 = biological target: CaNbp2
# Method in brief: (§1)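 Four yeast species supplied the SH3 domains, which were expressed as GST fusions in E. coli BL21(DE3) and purified on glutathione Sepharose. Incubation with cellulose membranes carrying synthetic 15-mer peptides, cysteines exchanged for serines, ran overnight at 4°C at 10 μg/ml in TBS-based blocking buffer. Binding signal is reported as normalized, background-subtracted spot intensity averaged over replicates, in arbitrary units not shared between domains.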
# CaRvs167 = biological target: CaRvs167
# Method in brief: as §1
# CaRvs167-3 = biological target: CaRvs167-3
# Method in brief: as §1
# CaSho1 = biological target: CaSho1
# Method in brief: as §1
# CaSla1-D1-D2 = biological target: CaSla1-D1-D2
# Method in brief: as §1
# CaSla1-D3 = biological target: CaSla1-D3
# Method in brief: as §1
# ScAbp1 = biological target: ScAbp1
# Method in brief: as §1
# ScBbc1 = biological target: ScBbc1
# Method in brief: as §1
# ScBem1-D1 = biological target: ScBem1-D1
# Method in brief: as §1
# ScBzz1-D1 = biological target: ScBzz1-D1
# Method in brief: as §1
# ScBzz1-D2 = biological target: ScBzz1-D2
# Method in brief: as §1
# ScCyk3 = biological target: ScCyk3
# Method in brief: as §1
# ScFus1 = biological target: ScFus1
# Method in brief: as §1
# ScHof1 = biological target: ScHof1
# Method in brief: as §1
# ScHse1 = biological target: ScHse1
# Method in brief: as §1
# ScLsb1 = biological target: ScLsb1
# Method in brief: as §1
# ScLsb2 = biological target: ScLsb2
# Method in brief: as §1
# ScLsb3 = biological target: ScLsb3
# Method in brief: as §1
# ScLsb4 = biological target: ScLsb4
# Method in brief: as §1
# ScMyo3 = biological target: ScMyo3
# Method in brief: as §1
# ScMyo5 = biological target: ScMyo5
# Method in brief: as §1
# ScNbp2 = biological target: ScNbp2
# Method in brief: as §1
# ScPex13 = biological target: ScPex13
# Method in brief: as §1
# ScRvs167 = biological target: ScRvs167
# Method in brief: as §1
# ScSho1 = biological target: ScSho1
# Method in brief: as §1
# ScSla1-D1-D2 = biological target: ScSla1-D1-D2
# Method in brief: as §1
# ScSla1-D3 = biological target: ScSla1-D3
# Method in brief: as §1
# SpAbp1-D1 = biological target: SpAbp1-D1
# Method in brief: as §1
# SpBbc1 = biological target: SpBbc1
# Method in brief: as §1
# SpBzz1-D1 = biological target: SpBzz1-D1
# Method in brief: as §1
# SpBzz1-D2 = biological target: SpBzz1-D2
# Method in brief: as §1
# SpCyk3 = biological target: SpCyk3
# Method in brief: as §1
# SpHof1 = biological target: SpHof1
# Method in brief: as §1
# SpHof1-2 = biological target: SpHof1-2
# Method in brief: as §1
# SpHof1-3 = biological target: SpHof1-3
# Method in brief: as §1
# SpHse1 = biological target: SpHse1
# Method in brief: as §1
# SpLsb1 = biological target: SpLsb1
# Method in brief: as §1
# SpLsb4 = biological target: SpLsb4
# Method in brief: as §1
# SpMyo1 = biological target: SpMyo1
# Method in brief: as §1
# SpNbp2 = biological target: SpNbp2
# Method in brief: as §1
# SpPex13 = biological target: SpPex13
# Method in brief: as §1
# SpRvs167 = biological target: SpRvs167
# Method in brief: as §1
# SpSla1-D1-D2 = biological target: SpSla1-D1-D2
# Method in brief: as §1
# SpSla1-D3 = biological target: SpSla1-D3
# Method in brief: as §1
# AgAbp1 = biological target: AgAbp1
# Method in brief: as §1
# AgBbc1 = biological target: AgBbc1
# Method in brief: as §1
# AgBem1-D1 = biological target: AgBem1-D1
# Method in brief: as §1
# AgBzz1-D1 = biological target: AgBzz1-D1
# Method in brief: as §1
# AgBzz1-D2 = biological target: AgBzz1-D2
# Method in brief: as §1
# AgCyk3 = biological target: AgCyk3
# Method in brief: as §1
# AgFus1 = biological target: AgFus1
# Method in brief: as §1
# AgHof1 = biological target: AgHof1
# Method in brief: as §1
# AgHse1 = biological target: AgHse1
# Method in brief: as §1
# AgLsb1 = biological target: AgLsb1
# Method in brief: as §1
# AgLsb4 = biological target: AgLsb4
# Method in brief: as §1
# AgMyo5 = biological target: AgMyo5
# Method in brief: as §1
# AgNbp2 = biological target: AgNbp2
# Method in brief: as §1
# AgRvs167 = biological target: AgRvs167
# Method in brief: as §1
# AgSho1 = biological target: AgSho1
# Method in brief: as §1
# AgSla1-D1-D2 = biological target: AgSla1-D1-D2
# Method in brief: as §1
# AgSla1-D3 = biological target: AgSla1-D3
# Method in brief: as §1
# CaAbp1-D1 = biological target: CaAbp1-D1
# Method in brief: as §1
# CaAbp1-D2 = biological target: CaAbp1-D2
# Method in brief: as §1
# CaBbc1 = biological target: CaBbc1
# Method in brief: as §1
# CaBem1-D1 = biological target: CaBem1-D1
# Method in brief: as §1
# CaBzz1-D1 = biological target: CaBzz1-D1
# Method in brief: as §1
# CaBzz1-D2 = biological target: CaBzz1-D2
# Method in brief: as §1
# CaCyk3 = biological target: CaCyk3
# Method in brief: as §1
# CaFus1 = biological target: CaFus1
# Method in brief: as §1
# CaHof1 = biological target: CaHof1
# Method in brief: as §1
# CaHse1 = biological target: CaHse1
# Method in brief: as §1
# CaLsb1 = biological target: CaLsb1
# Method in brief: as §1
# CaLsb4 = biological target: CaLsb4
# Method in brief: as §1
# CaMyo5 = biological target: CaMyo5
# Method in brief: as §1
binder,measurement,setting,value
GKFIPSRPAPKPPSS,SPOT peptide array binding signal intensity,CaNbp2,3600
same,SPOT peptide array binding signal intensity,CaRvs167,26.2
same,SPOT peptide array binding signal intensity,CaRvs167-3,3.25
same,SPOT peptide array binding signal intensity,CaSho1,36
same,SPOT peptide array binding signal intensity,CaSla1-D1-D2,684
same,SPOT peptide array binding signal intensity,CaSla1-D3,14.5
same,SPOT peptide array binding signal intensity,ScAbp1,127
same,SPOT peptide array binding signal intensity,ScBbc1,552
same,SPOT peptide array binding signal intensity,ScBem1-D1,1
same,SPOT peptide array binding signal intensity,ScBzz1-D1,39
same,SPOT peptide array binding signal intensity,ScBzz1-D2,25
same,SPOT peptide array binding signal intensity,ScCyk3,2
same,SPOT peptide array binding signal intensity,ScFus1,≤ 0
same,SPOT peptide array binding signal intensity,ScHof1,8.25
same,SPOT peptide array binding signal intensity,ScHse1,74
same,SPOT peptide array binding signal intensity,ScLsb1,175
same,SPOT peptide array binding signal intensity,ScLsb2,161
same,SPOT peptide array binding signal intensity,ScLsb3,508
same,SPOT peptide array binding signal intensity,ScLsb4,13.5
same,SPOT peptide array binding signal intensity,ScMyo3,3530
same,SPOT peptide array binding signal intensity,ScMyo5,3480
same,SPOT peptide array binding signal intensity,ScNbp2,5410
same,SPOT peptide array binding signal intensity,ScPex13,1460
same,SPOT peptide array binding signal intensity,ScRvs167,274
same,SPOT peptide array binding signal intensity,ScSho1,66.5
same,SPOT peptide array binding signal intensity,ScSla1-D1-D2,652
same,SPOT peptide array binding signal intensity,ScSla1-D3,156
same,SPOT peptide array binding signal intensity,SpAbp1-D1,187
same,SPOT peptide array binding signal intensity,SpBbc1,46.5
same,SPOT peptide array binding signal intensity,SpBzz1-D1,735
same,SPOT peptide array binding signal intensity,SpBzz1-D2,9.5
same,SPOT peptide array binding signal intensity,SpCyk3,5
same,SPOT peptide array binding signal intensity,SpHof1,77.5
same,SPOT peptide array binding signal intensity,SpHof1-2,33
same,SPOT peptide array binding signal intensity,SpHof1-3,94.8
same,SPOT peptide array binding signal intensity,SpHse1,180
same,SPOT peptide array binding signal intensity,SpLsb1,98.8
same,SPOT peptide array binding signal intensity,SpLsb4,600
same,SPOT peptide array binding signal intensity,SpMyo1,2900
same,SPOT peptide array binding signal intensity,SpNbp2,850
same,SPOT peptide array binding signal intensity,SpPex13,22
same,SPOT peptide array binding signal intensity,SpRvs167,90
same,SPOT peptide array binding signal intensity,SpSla1-D1-D2,≤ 0
same,SPOT peptide array binding signal intensity,SpSla1-D3,3.5
QPQRTAPKPPISAPR,SPOT peptide array binding signal intensity,AgAbp1,2
same,SPOT peptide array binding signal intensity,AgBbc1,170
same,SPOT peptide array binding signal intensity,AgBem1-D1,128
same,SPOT peptide array binding signal intensity,AgBzz1-D1,51
same,SPOT peptide array binding signal intensity,AgBzz1-D2,28
same,SPOT peptide array binding signal intensity,AgCyk3,1
same,SPOT peptide array binding signal intensity,AgFus1,11
same,SPOT peptide array binding signal intensity,AgHof1,4.75
same,SPOT peptide array binding signal intensity,AgHse1,14
same,SPOT peptide array binding signal intensity,AgLsb1,0.5
same,SPOT peptide array binding signal intensity,AgLsb4,≤ 0
same,SPOT peptide array binding signal intensity,AgMyo5,327
same,SPOT peptide array binding signal intensity,AgNbp2,1510
same,SPOT peptide array binding signal intensity,AgRvs167,1
same,SPOT peptide array binding signal intensity,AgSho1,4
same,SPOT peptide array binding signal intensity,AgSla1-D1-D2,≤ 0
same,SPOT peptide array binding signal intensity,AgSla1-D3,≤ 0
same,SPOT peptide array binding signal intensity,CaAbp1-D1,≤ 0
same,SPOT peptide array binding signal intensity,CaAbp1-D2,5
same,SPOT peptide array binding signal intensity,CaBbc1,693
same,SPOT peptide array binding signal intensity,CaBem1-D1,73
same,SPOT peptide array binding signal intensity,CaBzz1-D1,1260
same,SPOT peptide array binding signal intensity,CaBzz1-D2,420
same,SPOT peptide array binding signal intensity,CaCyk3,0.5
same,SPOT peptide array binding signal intensity,CaFus1,≤ 0
same,SPOT peptide array binding signal intensity,CaHof1,0.5
same,SPOT peptide array binding signal intensity,CaHse1,≤ 0
same,SPOT peptide array binding signal intensity,CaLsb1,0.5
same,SPOT peptide array binding signal intensity,CaLsb4,≤ 0
same,SPOT peptide array binding signal intensity,CaMyo5,7.5
same,SPOT peptide array binding signal intensity,CaNbp2,1340
same,SPOT peptide array binding signal intensity,CaRvs167,≤ 0
same,SPOT peptide array binding signal intensity,CaRvs167-3,1
same,SPOT peptide array binding signal intensity,CaSho1,14
same,SPOT peptide array binding signal intensity,CaSla1-D1-D2,291
same,SPOT peptide array binding signal intensity,CaSla1-D3,0.5
same,SPOT peptide array binding signal intensity,ScAbp1,8
same,SPOT peptide array binding signal intensity,ScBbc1,268
same,SPOT peptide array binding signal intensity,ScBem1-D1,≤ 0
same,SPOT peptide array binding signal intensity,ScBzz1-D1,4
same,SPOT peptide array binding signal intensity,ScBzz1-D2,15.5
same,SPOT peptide array binding signal intensity,ScCyk3,≤ 0
same,SPOT peptide array binding signal intensity,ScFus1,≤ 0
same,SPOT peptide array binding signal intensity,ScHof1,≤ 0
same,SPOT peptide array binding signal intensity,ScHse1,≤ 0
same,SPOT peptide array binding signal intensity,ScLsb1,≤ 0
same,SPOT peptide array binding signal intensity,ScLsb2,≤ 0
same,SPOT peptide array binding signal intensity,ScLsb3,58
same,SPOT peptide array binding signal intensity,ScLsb4,≤ 0
same,SPOT peptide array binding signal intensity,ScMyo3,699
same,SPOT peptide array binding signal intensity,ScMyo5,613
same,SPOT peptide array binding signal intensity,ScNbp2,2700
same,SPOT peptide array binding signal intensity,ScPex13,131
same,SPOT peptide array binding signal intensity,ScRvs167,≤ 0
same,SPOT peptide array binding signal intensity,ScSho1,6
same,SPOT peptide array binding signal intensity,ScSla1-D1-D2,1730
same,SPOT peptide array binding signal intensity,ScSla1-D3,25.5
same,SPOT peptide array binding signal intensity,SpAbp1-D1,2.5
same,SPOT peptide array binding signal intensity,SpBbc1,10
same,SPOT peptide array binding signal intensity,SpBzz1-D1,260
